In PubChem BioAssay (Tox21):
Results filed as inconclusive are left out. Calls of active or inactive are those of the source. Calls come from the whole dose curve; as a rule, active = well fitted activation curve with a large enough effect in the repeat runs; inconclusive = weak or mixed curves; inactive = flat fitted curve, though single readings scatter.

Assay: A CellTox Green Cytotoxicity Assay to monitor cytotoxicity in HepG2 cells - 16 hour (AID 1224876); note: nearly all actives have a fitted effect of over 45% in size
Conditions: CellTox Green fluorescence; series mostly up to 76.8 µM; cytotoxicity increase: at the top concentration
Description: National Center for Advancing Translational Sciences [NCATS]
NIH Chemical Genomics Center [NCGC]
U.S. Environmental Protection Agency [EPA]
National Institutes of Environmental Health Sciences [NIEHS]
National Toxicology Program [NTP]
Cell-based models are critical for drug discovery. Determining the natural cytotoxic effects resulting from test compounds is an essential research activity. A CellTox Green Cytotoxicity Assay to monitor cytotoxicity in real time of continues cell culture during 40 hours of the compound treatment was used to screen Tox21 10K library compounds in HepG2 cells. CellTox Green Cytotoxicity Assay is a nonlytic, homogeneous, biofluorescent method to measure cytotoxicity in cell culture after experimental manipulation. The assay system uses a proprietary asymmetric cyanine dye that is excluded from viable cells but preferentially stains the dead cell's DNA. […] Viable cells produce no appreciable increases in fluorescence. Therefore, the fluorescence signal produced by the binding interaction with dead cell DNA is proportional to cytotoxicity.
The mixture of HepG2 cell suspension and reagents were dispensed at 600cells/6 ul/well in 1536-well tissue culture treated black solid bottom plates using a Multidrop dispenser. After the assay plates were incubated at a 37 C/5% CO2 incubator for 5 hours, 23 nL of compounds dissolved in DMSO, positive and negative controls was transferred to the assay plate by a pintool work station. The plates were incubated at 37 C for 40 hours. The fluorescence intensity were measured at 0h, 8h, 16h, 24h, 32h and 40h time points using ViewLux plate reader during compound treatment.
% is set by controls: 0 for no effect and ±100 for the full control effect.

Row | Structure (SMILES) | cytotoxicity increase
1 | CCn1cc(C(=O)O)c(=O)c2cc(F)c(N3CCN(C)CC3)cc21 | -8.46% [at 15.8 µM] (inactive)
2 | CSc1ccc(C=O)cc1 | 0.503% (inactive)
3 | N#CCc1ccccc1[N+](=O)[O-] | -4.36% (inactive)
4 | CC(C)(C)OC(=O)N1C[C@@H](F)C[C@H]1C(=O)O | 0.189% (inactive)
5 | OCC(O)[C@@H](O)[C@H](O)[C@H](O)CO[C@H]1O[C@H](CO)[C@@H](O)[C@H](O)[C@H]1O (stereo not given in full) | -4.64% (inactive)
6 | CCCCNc1ccccc1 | -9.81% (inactive)
7 | COc1cccc(OC)c1 | -15.6% (inactive)
8 | NS(=O)(=O)c1cc2c(cc1C(F)(F)F)NC(Cc1ccccc1)NS2(=O)=O (stereo not given) | -4.4% [at 35.3 µM] (inactive)
9 | CCCCCC[C@@H](CCC)C(=O)O | 1.83% [at 35.3 µM] (inactive)
10 | CC1(C)OC(=O)Nc2ccc(Br)cc21 | 10.1% [at 35.3 µM] (inactive)
11 | CC(C)CCOC(=O)CC(C)C | -8.38% (inactive)
12 | O=C(O)/C=C/c1ccc(Cn2ccnc2)cc1 | -7.38% [at 35.3 µM] (inactive)
13 | OCCN1C[C@H](O)[C@@H](O)[C@H](O)[C@H]1CO | -14.5% [at 35.3 µM] (inactive)
14 | CCCCCCC(CCCCCCCCCCC(=O)OCC(COC(C)=O)OC(C)=O)OC(C)=O (stereo not given) | -1.4% [at 35.3 µM] (inactive)
15 | CCOC(=O)Nc1ccc2c(c1)N(C(=O)CCN1CCOCC1)c1ccccc1S2 | -10.4% [at 35.3 µM] (inactive)
16 | CC(C)(C)CC(C)(C)N | 8.02% (inactive)
17 | C[C@H](O)C(=O)Nc1c(I)c(C(=O)NC(CO)CO)c(I)c(C(=O)NC(CO)CO)c1I | 3.09% [at 35.3 µM] (inactive)
18 | CCCC(C)C(=O)O (stereo not given) | 5.8% (inactive)
19 | CCC(=O)/C=C/c1ccc(OC)cc1 | -0.726% (inactive)
20 | CC(=O)N[C@@H](CCC(N)=O)C(=O)O | -1.99% [at 35.3 µM] (inactive)

Row | Structure (SMILES) | cytotoxicity increase
21 | CC(C)(O)Cc1ccccc1 | 0.347% (inactive)
22 | COc1ccc(COC=O)cc1 | -1.56% (inactive)
23 | OCc1ccccn1 | -0.353% [at 35.3 µM] (inactive)
24 | OC1OC[C@@H](O)[C@H](O)[C@H]1O (stereo not given in full) | -4.55% (inactive)
25 | CC1CCN(CCCC(=O)c2ccc(F)cc2)CC1 | -9.89% [at 35.3 µM] (inactive)
26 | C1CCCCCCCCCCC1 | -3.96% [at 15.8 µM] (inactive)
27 | NCCN1CCNC1=O | -0.913% (inactive)
28 | NS(=O)(=O)c1cc(C2(O)NC(=O)c3ccccc32)ccc1Cl (stereo not given) | 0.161% [at 35.3 µM] (inactive)
29 | CC(=O)O[C@H](CC(=O)[O-])C[N+](C)(C)C | -10.3% (inactive)
30 | CCCc1ccccc1O | 4.93% (inactive)
31 | O=C(O)Cc1cc(I)c(Oc2cc(I)c(O)c(I)c2)c(I)c1 | 2.52% [at 35.3 µM] (inactive)
32 | CC(C)(C)N(CCO)CCO | -4.16% (inactive)
33 | CC(C)COC(=O)C(C)C | -4.95% (inactive)
34 | COc1nc(C)nc(N)n1 | 0.972% (inactive)
35 | COC(=O)[C@H]1[C@H]2C[C@@H]3c4[nH]c5cc(OC)ccc5c4CCN3C[C@H]2C[C@@H](OC(=O)COc2ccc(OC)cc2)[C@@H]1OC | -2.03% [at 35.3 µM] (inactive)
36 | O=c1[nH]c(=O)n([C@H]2O[C@H](CO)[C@@H](O)[C@@H]2O)cc1/C=C\Br | 1.51% [at 35.3 µM] (inactive)
37 | Oc1cc(O)c2c(c1)O[C@H](c1ccc(O)c(O)c1)[C@H](O)C2 | 1.84% [at 35.3 µM] (inactive)
38 | CN(C)C(=O)Nc1ccccc1 | -3.18% (inactive)
39 | C=CCn1c(=O)n([C@@H]2O[C@H](CO)[C@@H](O)[C@H]2O)c2nc(N)[nH]c(=O)c21 | -10.2% [at 35.3 µM] (inactive)
40 | CN1[C@@H]2CC[C@H]1CC(NC(=O)n1c(=O)[nH]c3ccccc31)C2 (stereo not given in full) | 2.53% [at 35.3 µM] (inactive)
